Screening results from PubChem BioAssay.
Wnt act: activates Wnt/beta-catenin signaling in a reporter cell assay; activation, % at 9.35 µM; activator, plate reader; 1.2% of 300,000 active; in the data active = activation above about 30%, passing the limit was not always enough; inconclusive = no clear call, values can overlap the other calls
EWS-Fli inh: EWS/Fli transcriptional activity inhibition | inhibition, % at 12.6 µM | 0.67% of 350,000 active | A673 NR0B1-luciferase reporter, viability-normalised;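 active = mean inhibition of at least 50% after viability correction, with every replicate also passing that limit; inconclusive = mean reaches 50% but only one of two replicates passes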;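 also: firefly luciferase signal divided by Alamar Blue viability fluorescence both relative to DMSO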
esBAF inh: inhibitors of esBAF chromatin remodeling in mouse ES cells; Bmi1-luciferase knock-in reporter, 24 h; 100% = twice the neutral-well signal; reporter increase, % at 12.5 µM; 2% of 350,000 active; in the data active = activation above about 40%; inconclusive = no clear call, values can overlap the other calls;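 also: a rise in the Bmi1 reporter signal indicates esBAF inhibition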
MITF TRPM1 inh: reduces MITF-dependent TRPM1 promoter luciferase signal; 0.83% of 330,000 active; AID 488899; SK-MEL-5 TRPM1 promoter luciferase, 24 h; inhibition, % at 12.5 µM;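 active = mean inhibition across replicates of 60% or more, whatever share of single replicates reaches that level; inconclusive = some that reach 60%, reason not given; inactive = mean inhibition across replicates below 60%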
PAX8 inh HTS: lowers PAX8-driven luciferase in RMG-I cells | RMG-I TPO-luciferase reporter, SteadyGlo, 24 h | inhibition, % at 12.6 µM | 1.2% of 360,000 active;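 active = mean replicate inhibition at least 60% with every replicate also reaching 60%; inconclusive = only one of the two criteria is met; inactive = mean below 60% and not all replicates reaching 60%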;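 also: luciferase light reporting Pax8 driven TPO promoter activity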
MITF act: activators of MITF-driven TRPM1 promoter activity in SK-MEL-5 cells | SK-MEL-5 TRPM1-promoter luciferase, 24 h; % of positive control, neutral wells = 0 | activation, % at 12.5 µM | 0.75% of 300,000 active;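 active = mean activation of at least 80% with every replicate also reaching 80%; inconclusive = mean reaches 80% but some replicate falls short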
A number is an active result; - = inactive; ? = inconclusive; . = no result shown. This is a sample that favours compounds with a hit; in the whole collection about 4% have one here.

SMILES	Wnt act	EWS-Fli inh	esBAF inh	MITF TRPM1 inh	PAX8 inh HTS	MITF act
C[C@@H]1CN([C@@H](C)CO)C(=O)c2cccc(NC(=O)CCCCCC(=O)Nc3ccccc3N)c2O[C@H]1CN(C)C(=O)Nc1ccc(F)cc1	.	-	.	.	-	.
CCNC(=O)C[C@H]1CC[C@@H]2[C@@H](COc3ccc(NS(C)(=O)=O)cc3C(=O)N2C)O1	.	-	-	.	-	.
Cc1nnc(SCc2ccccc2)nc1-c1ccccc1	?	-	83	-	-	88
CC(C)(C)c1ccc(C(=O)NC(=S)N2CCOCC2)cc1	34	-	-	-	-	104
COc1ccc2c3c(n(C)c2c1)[C@@H](CO)N(CC1CCOCC1)CC31CN(CC2CCOCC2)C1	.	-	.	.	.	.
CCNC(=O)Nc1ccc2c(c1)C(=O)N(C)[C@@H]1CC[C@H](CC(=O)Nc3ccccc3)O[C@H]1CO2	.	-	-	.	-	.
CCOc1ccc(NC(=O)c2cc(OC)nc3ccccc23)cc1	-	-	.	-	-	-
CCN(CC)CCn1c(=N)n(CC(O)COc2cccc(C)c2)c2ccccc21 (centres undefined)	-	-	.	-	-	-
Cc1occc1C(=O)Nc1ccc(Br)cc1F	?	.	45.8	-	-	-
CN1[C@H](C(=O)NCCCN2CCOCC2)[C@@H](CO)[C@@H]2Cn3c(ccc(/C=C/c4ccccc4)c3=O)[C@@H]21	.	-	-	.	-	.
FC(F)(F)c1cc(CCN2CCNC[C@@H]2Cc2ccccc2)cc(C(F)(F)F)c1	-	-	-	81	-	-
C[C@H](CO)N1C[C@H](C)[C@@H](CN(C)C(=O)C2CCOCC2)Oc2ncc(C#CC3(O)CCCC3)cc2C1=O	.	-	-	.	-	.
C[C@H]1CCCCO[C@H](CN(C)Cc2ccc(Cl)c(Cl)c2)[C@@H](C)CN([C@@H](C)CO)C(=O)c2cc(NC(=O)Nc3ccccc3)ccc2O1	.	-	-	.	84.8	.
COc1ccccc1S(=O)(=O)N[C@H]1C=C[C@@H](CC(=O)N2CCN(C)CC2)O[C@@H]1CO	.	-	-	.	-	.
CNS(=O)(=O)c1cccc(C(=O)OCC(=O)N2CCN(C(=O)c3ccco3)CC2)c1	-	-	-	-	-	-
CN(Cc1ccccc1)C(=O)c1[nH]cnc1C(=O)Nc1ccc(Cl)cc1	-	-	-	-	-	-
CC1(c2ccccc2)NC(=S)N2C1NC(=S)N2c1ccccc1 (centres undefined)	.	.	.	-	.	-
COc1ccc(OC)c2c1C(=O)c1ccccc1C2=O	-	.	.	.	-	.
CCOc1ccc2nc(NC(=O)c3ccccn3)sc2c1	-	70	-	80	-	-
CC(C)(C)c1csc(NC(=O)C2COc3ccccc3O2)n1 (centres undefined)	-	.	55	-	-	-
O=[N+]([O-])c1cccc(-c2nc(-c3cccs3)c(-c3cccs3)[nH]2)c1	-	.	-	-	-	-
Cc1cc(Cl)ccc1OCC(=O)OCC(=O)Nc1cccnc1Cl	-	-	-	-	-	-
COc1ccc(Cc2c(-c3cccc(Br)c3)nc3ccc(Br)cn23)c(C)c1	-	-	-	.	-	.
O=C(CCNc1ccccc1)c1ccc2c(c1)OCO2	48	.	92	-	-	.
Cc1cc(/C=N/n2cnnc2)c(C)n1-c1ccc(OCc2ccc(Cl)cc2Cl)cc1	.	.	.	92	.	-
SMILES	Wnt act	EWS-Fli inh	esBAF inh	MITF TRPM1 inh	PAX8 inh HTS	MITF act
CCS(=O)(=O)N1CCC2(CC1)CN(C(=O)Nc1cccc(F)c1)[C@H](CO)c1c2c2ccc(OC)cc2n1C	.	-	.	.	.	.
COC(=O)c1ccc(NC(=O)Cn2nnc3ccccc32)cc1	-	.	71	-	.	-
O=C(CC1Nc2ccccc2NC1=O)Nc1ccc2c(c1)OCO2 (centres undefined)	-	-	47	-	-	-
CC(C)NC(=O)N(C)C[C@@H]1OCCCC[C@H](C)Oc2ccc(NS(=O)(=O)c3ccccc3)cc2C(=O)N([C@H](C)CO)C[C@@H]1C	.	-	-	.	-	.
CCOC(=O)N1CCN(C(=O)/C(=C/c2cccc3ccccc23)NC(=O)c2ccc(OC)c(OC)c2)CC1	-	-	.	-	71.6	-
O=C(COc1ccc2ccccc2c1)NNC(=O)Nc1ccccc1F	-	-	-	-	-	-
Brc1ccccc1-n1nnc(-c2cnc3ccccc3c2)n1	43	-	?	-	-	-
Cc1cc(Sc2ncnc(N)c2[N+](=O)[O-])ncn1	.	.	.	77.6	.	-
CC1(C)CC(N2CCCC2)=CC(=[N+]2CCCC2)C1	-	-	.	-	-	-
O=C(N[C@H]1CC[C@H](CCn2cc(Cc3ccccc3)nn2)O[C@@H]1CO)c1cnccn1	.	-	-	.	-	.
Cc1ccc(NC(=O)C2COc3ccccc3O2)nc1 (centres undefined)	-	.	-	-	.	-
Cc1cccc(-n2ncc3c(N(C)C4CCCCC4)ncnc32)c1	-	72.5	-	79.5	-	-
Cc1cc(=O)[nH]c(N/N=C/c2sccc2C)n1	-	-	-	-	-	-
CCSc1nnc(Nc2ccccc2)s1	-	.	58	-	.	-
COc1ccc(S(=O)(=O)N(C)C[C@@H]2Oc3ccc(NS(=O)(=O)c4ccc(C)cc4)cc3C(=O)N([C@H](C)CO)C[C@@H]2C)cc1	.	-	.	.	-	.
Cc1cccc(C(=O)CC(=O)c2cc(Cl)ccc2O)c1	.	.	64	-	.	-
CC[C@H](C)[C@@H]1NC(=O)[C@@H](CC(C)C)NC(=O)[C@H](C(C)C)NC(=O)[C@H]2CSSC[C@H](NC1=O)C(=O)N2	-	68.4	-	.	115.9	.
COc1ccc(C2C(C#N)=C(N)Oc3c2ccc2cccnc32)cc1OC (centres undefined)	-	-	.	-	85.8	-
O=C(C[C@@H]1CC[C@@H]2[C@H](COC[C@H](O)CN2C(=O)c2ccc(F)cc2)O1)Nc1ccc(-c2ccccc2)cc1	.	-	-	.	-	.
C#CCn1c(=NC(=O)c2ccc(Br)s2)sc2cccc(OC)c21	-	-	54	-	-	-
CCn1c(SCC(=O)c2ccc(Cl)cc2)nnc1C(C)C	35.9	.	-	-	-	-
CCc1ccc(-c2csc(-c3c[nH]c4ccccc34)n2)cc1	.	.	66	-	-	-
Cc1noc(C)c1S(=O)(=O)Nc1ccc2c(c1)C(=O)N([C@H](C)CO)C[C@H](C)[C@H](CN(C)C(=O)c1ccccc1)OCCCC[C@H](C)O2	.	-	-	.	-	.
c1ccc2c(c1)COc1c3ncccc3nn1-2	-	-	50.3	.	-	.
CSc1nsc(SCC(=O)Nc2ccc3c(c2)OCCO3)n1	-	.	43	-	-	-
SMILES	Wnt act	EWS-Fli inh	esBAF inh	MITF TRPM1 inh	PAX8 inh HTS	MITF act
COc1cc(C(=O)NCCOc2cc(C)cc(C)c2)cc(OC)c1OC	-	53.0	-	-	-	-
COCCN(CC(=O)NC1CCCCC1)C(=O)/C=C/C(=O)c1ccc(OC)cc1O	-	-	.	94	91	-
O=C(NCCc1ccccc1)[C@H]1[C@H](CO)[C@H]2Cn3c(cccc3=O)[C@@H]1N2CC1CC1	.	-	-	.	-	.
S=C(c1ccc2c(c1)OCO2)N1CCN(c2cccc(Cl)c2)CC1	-	60	-	-	-	-
CC(C)Cc1cc(C(=O)Nc2ccc(F)cc2F)no1	-	-	78.6	-	-	-
Cc1cc(C)cc(C(=O)Nc2cccnc2Cl)c1	-	-	-	-	-	-
